KDM5B inh: inhibitors of human KDM5B histone demethylase; Potency, µM (top dose mostly 57.7 µM), hits mostly inhibitors; Q9UGL1; 220,000 tested, 2.6% active; KDM5B demethylase, FDH-coupled NADH fluorescence (FDH is formaldehyde dehydrogenase); active means well fitted inhibition curve with a large enough effect; further: 0% is about no effect; nearly all actives have a fitted effect of over 70% in size
Target sequence (Q9UGL1 whole entry, looked up): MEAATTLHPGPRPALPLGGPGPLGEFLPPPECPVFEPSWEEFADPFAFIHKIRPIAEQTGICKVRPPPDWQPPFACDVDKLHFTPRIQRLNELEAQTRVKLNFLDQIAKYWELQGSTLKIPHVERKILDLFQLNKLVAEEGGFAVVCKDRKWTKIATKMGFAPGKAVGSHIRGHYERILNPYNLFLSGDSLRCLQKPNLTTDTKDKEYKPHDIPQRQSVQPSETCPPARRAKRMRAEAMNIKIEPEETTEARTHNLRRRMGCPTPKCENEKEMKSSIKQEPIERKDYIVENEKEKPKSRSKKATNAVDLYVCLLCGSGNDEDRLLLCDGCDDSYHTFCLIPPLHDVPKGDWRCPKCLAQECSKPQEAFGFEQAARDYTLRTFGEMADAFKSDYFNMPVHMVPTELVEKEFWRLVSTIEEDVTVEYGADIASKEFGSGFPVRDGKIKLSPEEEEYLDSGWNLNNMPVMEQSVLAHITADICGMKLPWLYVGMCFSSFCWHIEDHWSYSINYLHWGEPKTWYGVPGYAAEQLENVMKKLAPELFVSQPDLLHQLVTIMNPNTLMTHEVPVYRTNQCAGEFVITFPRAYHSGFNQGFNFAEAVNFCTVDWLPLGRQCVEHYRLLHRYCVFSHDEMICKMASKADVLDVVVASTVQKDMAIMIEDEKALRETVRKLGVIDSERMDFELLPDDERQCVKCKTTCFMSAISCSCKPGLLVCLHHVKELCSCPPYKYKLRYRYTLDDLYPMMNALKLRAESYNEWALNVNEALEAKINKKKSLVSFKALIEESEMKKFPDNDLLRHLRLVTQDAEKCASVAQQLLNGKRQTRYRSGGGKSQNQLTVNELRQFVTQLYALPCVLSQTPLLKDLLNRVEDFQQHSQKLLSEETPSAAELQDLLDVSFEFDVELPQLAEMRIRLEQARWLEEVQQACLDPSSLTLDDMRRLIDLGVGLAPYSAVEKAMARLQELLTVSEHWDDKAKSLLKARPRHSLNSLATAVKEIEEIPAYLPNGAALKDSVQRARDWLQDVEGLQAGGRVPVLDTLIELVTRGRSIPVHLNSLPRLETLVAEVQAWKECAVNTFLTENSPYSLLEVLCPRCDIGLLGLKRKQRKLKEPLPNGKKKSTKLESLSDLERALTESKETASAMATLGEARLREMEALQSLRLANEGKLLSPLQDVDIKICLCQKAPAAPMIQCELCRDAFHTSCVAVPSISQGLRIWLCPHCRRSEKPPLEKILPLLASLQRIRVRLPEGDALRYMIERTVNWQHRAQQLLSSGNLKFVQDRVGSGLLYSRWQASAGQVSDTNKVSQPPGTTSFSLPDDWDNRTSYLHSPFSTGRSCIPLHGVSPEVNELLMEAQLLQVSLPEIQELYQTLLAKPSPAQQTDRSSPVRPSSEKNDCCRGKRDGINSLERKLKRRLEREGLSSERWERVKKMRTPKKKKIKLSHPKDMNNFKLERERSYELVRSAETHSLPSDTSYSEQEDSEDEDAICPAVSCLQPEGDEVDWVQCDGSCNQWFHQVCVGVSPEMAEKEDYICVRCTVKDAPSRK
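KDM5BΔAP (200 nM final) in 50 mM HEPES pH 7.5, 0.01% Tween-20 was preincubated 10 min at RT with compound over a concentration range. Substrate mix (H3K4me3 12.5 µM, α-KG 25 µM, Fe²⁺, ascorbate, NAD⁺, FDH) was added, and NADH fluorescence change over 30 min gave dose-response curves.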
Starred values were filed as active, the others as inactive; i = inactive. Only a selection was taken, and hits are over-represented in it overall. Potency means the concentration at half of the fitted maximal effect.

SMILES	KDM5B inh
CCOP(=O)(Cc1ccc(C#N)o1)OCC	i
COc1ccc(CNC(=O)C(Cl)(Cl)Cl)cc1	i
CC(C)N1CC2CCC(C1)N2Cc1cccs1	i
COc1cc2c(cc1OCc1ccncc1)NC(=O)C21CCN(CC2CC2)CC1	i
O=S(=O)(c1cccnc1)N1[C@H]2CC[C@@H]1c1cnc(-c3ccc(F)cc3)nc1C2	i
C#C[C@H]1CN2CC[C@H]1C[C@@H]2CNS(=O)(=O)c1cccc(C#N)c1	i
Cn1nc(-c2ccc(F)cc2)cc1[C@H]1CN2CC[C@H]1C[C@@H]2CNC(=O)N1CCOCC1	i
CC1c2cccn2-c2ccccc2CN1C(=O)Nc1ccc(Br)cc1 (configuration not stated)	i
COc1cc2c(cc1OCc1ccncc1)NC(=O)C21CCN(C(=O)c2cccnc2)CC1	i
COc1ncccc1-c1cnc2[nH]cc(CC(=O)N3CCN(C)CC3)c2c1	35µM*
Cc1nc(-c2ccc(N(C)C)cc2)cc([C@H]2CN3CC[C@H]2C[C@@H]3CNC(=O)C(C)(C)C)n1	32µM*
CN1CCC(NC2CCCC2)CC1	i
COC(=O)c1ccc(NC(=O)N2[C@H]3CC[C@@H]2c2cnc(C)nc2C3)cc1	i
O=C1CO[C@H]2CN(Cc3ccccn3)C[C@H]2N1c1ccccc1	i
c1cncc(CN2CCCC3(CC(c4cccnc4)=NO3)C2)c1 (configuration not stated)	i
COc1ccc(S(=O)(=O)NC[C@H]2C[C@@H]3CCN2C[C@@H]3CN2CCOCC2)cc1	i
